An excerpt weighted towards active compounds, which were near 8.1% of everything screened.
MCF10A rereplic = A quantitative high throughput screen for small molecules that induce DNA re-replication in MCF 10a normal breast cells; MCF 10A DNA re-replication, Hoechst nuclear intensity, 48 h; Potency, µM (titrated, usually from 46.1 µM), for the others: top-dose activity, positive = re-replication, usual class: activators; 350,000 tested, 2.9% active; AID 624296, 2012; further: % of control where 0% means no effect; nearly all actives have a fitted effect of over 50% in size
KB-3-1 cytotox = qHTS assay for MDR1-selective chemotherapeutics: Primary screen using the parental adenocarcinoma cell KB-3-1; KB-3-1 viability, CellTiter-Glo ATP luminescence, 72 h; Potency, µM (titrated, usually from 46.1 µM), most hits filed as cytotoxic; 400,000 tested, 1.4% active; AID 1347075, 2019; further: on the % scale 0 is the no-effect control and ±100 the full control effect; nearly all actives have a fitted effect of over 60% in size
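Luminescent ATP read-out (CellTiter-Glo) measures survival of drug-naive KB-3-1 cells after 72 h compound exposure at 37 °C. Titration series was screened from lowest to highest concentration, with DMSO vehicle plates as background controls.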
ELG1 repair inh = qHTS screen for small molecules that inhibit ELG1-dependent DNA repair in human embryonic kidney (HEK293T) cells expressing luciferase-tagged ELG1; Potency, µM (highest dose often 46.1 µM), without a hit: top-dose activity change, negative = inhibition, actives largely listed as inhibitors; HEK293T ELG1-luciferase reporter, luminescence, 16 h; DNA damage induced by 5-fluorouridine; 330,000 tested, 2.3% active; further: on the % scale 0 is the no-effect control and ±100 the full control effect; nearly all actives have a fitted effect of over 55% in size
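Quantitative HTS, concentration-response format. 2,000 cells/well co-treated with 5-fluorouridine and compound, 16 hr in 5% CO2 at 37 °C; ONE-Glo luminescence read after 30 min.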
SW480 rereplic = A quantitative high throughput screen for small molecules that induce DNA re-replication in SW480 colon adenocarcinoma cells; SW480 DNA re-replication, Hoechst DNA content imaging, 48 h; Potency, µM (series often up to 46.1 µM), for inactives: at the highest dose re-replication activation, actives largely listed as activators; 340,000 tested, 1.8% active; AID 624297, 2012; further: % of control where 0% means no effect; nearly all actives have a fitted effect of over 55% in size
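Treated cells incubate 48 hr (37 C, 5% CO2), are stained 40 min with Hoechst, and nuclear fluorescence is enumerated; a rise in nuclei with high DNA signal marks re-replication.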
KB-V1 MDR tox = qHTS assay for MDR1-selective chemotherapeutics: Primary screen using the drug-selected MDR subline cells KB-V1 | KB-V1 MDR cells viability, CellTiter-Glo, 72 h | Potency, µM (series often up to 46.1 µM), usual class: cytotoxic | 400,000 tested, 3.4% active; further: on the % scale 0 is the no-effect control and ±100 the full control effect; nearly all actives have a fitted effect of over 60% in size
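In this primary screen, KB-V1 cells overexpressing P-gp are incubated with library compounds (lowest to highest concentration) for 72 h at 37 degrees C before a luminescent ATP viability read.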
ELG1 FLuc counter = qHTS screen for small molecules that inhibit ELG1-dependent DNA repair: Hit Confirmation in Cell-Based Luciferin Assay | shares compounds with ELG1 repair inh | cell-free firefly luciferase luminescence counter-screen, ViewLux | Potency, µM (titrated, usually from 46.1 µM), inactives show at the top dose activity change, negative = inhibition, most hits filed as inhibitors | 350 tested, 3% active; further: on the % scale 0 is the no-effect control and ±100 the full control effect
ELG1-Luc inh = HTS assay for small molecules that inhibit ELG1-dependent DNA repair in human embryonic kidney (HEK293T) cells expressing luciferase-tagged ELG1: Hit Confirmation; shares compounds with ELG1 repair inh; HEK293T ELG1-luciferase levels, luminescence; cells co-treated with 5-fluorouridine; Potency, µM (doses to about 46.1 µM), inactives show at the highest dose activity change, negative = inhibition, actives largely listed as inhibitors; 670 tested, 68% active; further: on the % scale 0 is the no-effect control and ±100 the full control effect; nearly all actives have a fitted effect of over 55% in size
ELG1-Luc MMS = confirmation of human ELG1 repair inhibitors, MMS stimulated | shares compounds with ELG1 repair inh | HEK293T luciferase-tagged ELG1 level, MMS stimulated | Potency, µM (highest dose often 46.1 µM), for the others: top-dose activity change, negative = inhibition, hits mostly inhibitors | 670 tested, 53% active; further: on the % scale 0 is the no-effect control and ±100 the full control effect; nearly all actives have a fitted effect of over 60% in size
ELG1 5-FU = qHTS screen for small molecules that inhibit ELG1-dependent DNA repair: Hit Confirmation with 5FU Viability. shares compounds with ELG1 repair inh. AID 624250, 2012. cell viability with 5-FU, ELG1-dependent repair. Potency, µM (top dose mostly 46.1 µM), inactives show at the top dose activity change, negative = viability loss, most hits filed as cytotoxic. 670 tested, under 10 active;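 further: ELG1-luc HEK293T cells cotreated with 5-fluorouridine at 10 µM final; viability measured 16 h after compound addition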
ELG1 MMS viab = qHTS screen for small molecules that inhibit ELG1-dependent DNA repair: Hit Confirmation with MMS Viability; Potency, µM (titrated, usually from 46.1 µM), for the others: at the top dose activity change, negative = viability loss, actives largely listed as cytotoxic; 670 tested, 33% active; Cell viability with MMS, ELG1-dependent DNA repair; shares compounds with ELG1 repair inh;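 further: ELG1-luc HEK293T cells co-treated with 10 µM MMS; viability read 16 h after compound addition; on the % scale 0 is the no-effect control and ±100 the full control effect; nearly all actives have a fitted effect of over 60% in size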
ELG1 unstim viab = qHTS screen for small molecules that inhibit ELG1-dependent DNA repair: Hit Confirmation with Unstimulated Viability Assay. shares compounds with ELG1 repair inh. cell viability counter-screen, unstimulated, luminescence. Potency, µM (top dose mostly 45.9 µM), for the others: at the top dose activity change, negative = loss of viability, actives largely listed as cytotoxic. 900 tested, 8% active. AID 624252, 2012;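 further: compound exposure lasted 16 hours before reading; on the % scale 0 is the no-effect control and ±100 the full control effect; nearly all actives have a fitted effect of over 55% in size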
FLuc biochem = qHTS screen for small molecules that inhibit ELG1-dependent DNA repair: Hit Confirmation in Biochemical Luciferin Assay; 350 tested, 10% active; Potency, µM (highest dose often 57.5 µM), for inactives: at the highest dose activity, negative = inhibition, hits mostly inhibitors; purified firefly luciferase, luminescence counter-screen; shares compounds with ELG1 repair inh; further: on the % scale 0 is the no-effect control and ±100 the full control effect
Numbers without * were called inactive; i = inactive; ? = inconclusive; . = no result given; [ ] = another dose, or the depositor's remark. The call rests on the fitted dose curve; in most records, active means well fitted curve in the direction sought with a large enough effect; inconclusive means small, poorly fitted or top-dose-only effect, or another doubt; inactive means no such curve, though single readings can be large; an effect the other way counts as inactive or inconclusive. Potency means the concentration at half of the fitted maximal effect.

SMILES	MCF10A rereplic	KB-3-1 cytotox	ELG1 repair inh	SW480 rereplic	KB-V1 MDR tox	ELG1 FLuc counter	ELG1-Luc inh	ELG1-Luc MMS	ELG1 5-FU	ELG1 MMS viab	ELG1 unstim viab	FLuc biochem
Cn1c(=O)c2[nH]c(CN(Cc3ccccc3)Cc3ccccc3)nc2n(C)c1=O	4.4%	i	4.11µM*	-8.4%	8.2µM*	.	7.91µM*	?	-9.2%	?	?	.
CC(=O)c1c(C)[nH]c(C(=O)COC(=O)CCCOc2ccccc2)c1C	-8.6%	i	-0.8%	4.9%	i	.	.	.	.	.	.	.
CCOc1ccccc1NC(=S)Nc1ccc2cn[nH]c2c1	8.6%	i	0.0%	1.6%	i	.	.	.	.	.	.	.
COC(=O)c1ccc(OCC2c3cc(OC)c(OC)cc3CCN2C(C)=O)cc1 (configuration not stated)	4.2%	i	6.51µM*	3.7%	?	29.1%	9.97µM*	?	?	?	?	-16.3%
CN(C(=O)c1cccc(NC(=O)Cc2ccc(NC(=O)C3CCCN(C(=O)CCc4ccccc4)C3)cc2)c1)C1CCC1 (configuration not stated)	?	i	.	-6.2%[9.22 µM]	i	.	.	.	.	.	.	.
Cc1ccc(C)c(N2CCN(C(=O)CCS(=O)(=O)c3ccc4c(c3)NC(=O)C(C)S4)CC2)c1 (configuration not stated)	-14.5%	?	4.61µM*	-10.0%	?	.	12.5µM*	1.99µM*	?	1.99µM*	?	.
Cc1nc2c(C)cccc2c2c1CCN2c1ccccc1F	?	i	-16.7%	-0.7%	i	.	.	.	.	.	.	.
Cc1ncoc1C(=O)NC1CCCc2c1cnn2-c1ccc(C(C)(C)C)cc1 (configuration not stated)	3.5%	18.4µM*	1.3µM*	13.4%	i	.	?	0.791µM*	-6.4%	0.791µM*	8.88µM*	.
CC(=O)Nc1ccc(C(=O)N2CCCCC2c2cc(C(=O)Nc3cccc(C#N)c3)no2)cc1 (configuration not stated)	.	?	.	.	i	.	.	.	.	.	.	.
CCOc1ccccc1-n1nnnc1SCC(=O)NC(=O)Cc1ccccc1	2.6%	i	-9.6%	-7.2%	i	.	.	.	.	.	.	.
CCN(CC)C(=O)c1sc2nc(N3CCOCC3)c3c(c2c1N)CCCC3	?	i	6.51µM*	3.6%	4.61µM*	68.7%	11.2µM*	-13.8%	?	-8.0%	-22.5%	-8.7%
COc1cc2c(cc1OC)CN(C(=O)c1nn(Cc3ccccc3)c(=O)c3ccccc13)CC2	8.4%	i	2.59µM*	3.8%	i	.	1.12µM*	?	?	?	?	.
C=CCNC(=O)C1CC(=O)N(c2ccc(OCc3ccccc3Cl)cc2)C1 (configuration not stated)	4.2%	i	?	20.9%	i	.	.	.	.	.	.	.
c1ccc(SCc2cn3cccnc3n2)nc1	0.5%	i	-0.5%	-6.1%	i	.	.	.	.	.	.	.
O=C(CSc1nnc(-c2ccc(O)cc2)o1)Nc1ccccc1Br	-6.2%	i	?	-13.3%	i	.	.	.	.	.	-1.7%	.
Cc1ccc(-c2n[nH]c(=S)n2/N=C/c2ccc(C(=O)O)cc2)cc1	5.3%	i	-4.0%	4.4%	i	.	.	.	.	.	.	.
CC(=O)n1cc([C@@H]2C=C(C(=O)N3CCN(Cc4ccc5c(c4)OCO5)CC3)O[C@H](OCCCCO)C2)c2ccccc21	?	i	18.3µM*	0.7%	i	-8.5%	?	7.7%	-5.5%	-15.8%	?	-16.3%
COc1cc2nc(CN(CCC(C)C)Cc3nc4cc(OC)c(OC)cc4c(=O)[nH]3)[nH]c(=O)c2cc1OC	7.3%	i	1.46µM*	3.6%	i	.	2.81µM*	?	?	6.8%	-16.9%	.
COc1cc(NC(=O)CN2C(=O)NC(C)(c3ccccc3)C2=O)c(C)cc1[N+](=O)[O-] (configuration not stated)	17.1%	i	11.9%	-3.0%	i	.	.	.	.	.	.	.
COc1ccc(C(=O)ON=C2CCN(C)CC2)cc1	1.0%	i	9.4%	-3.8%	i	.	.	.	.	.	.	.
O=S(=O)(Cc1ccccc1)Nc1ccc(S(=O)(=O)N2CCCC2)cc1	-0.9%	i	0.1%	-0.1%	i	.	.	.	.	.	.	.
O=C(Nc1cccc(/C=C/c2ccccn2)c1)c1ccc(-n2cncn2)cc1	?	i	3.26µM*	-18.7%	?	.	12.5µM*	?	-8.6%	?	?	.
